Sampled rows, rich in hits. Any-hit rate of the full collection: about 7%.
rCAG binder: r(CAG) repeat RNA binding; TO-PRO-1 dye displacement fluorescence; inhibition, % at 3 µM; 370,000 tested, 1.3% active;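 active means inhibition above the plate cutoff, the mean of all test compounds on that plate plus 3 SD, cut at about 35% in these data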;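 further: 0% = DMSO alone and 100% = 100 µM mitoxantrone as full dye displacement; higher means more dye released from RNA so lower well fluorescence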
GRIN3A LBD mod: modulates the human NR3A ligand-binding domain; NR3A LBD differential scanning fluorimetry, Tm shift; 0% = protein alone, 100% = glycine-bound protein; Tm shift relative to glycine control, % at 25 µM; 340,000 tested, 2.5% active; AID 1259313;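 active means melting temperature shift of at least 10% of the positive control shift, at one fixed dose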
AHR act: activators of human aryl hydrocarbon receptor; P35869; AHR-responsive luciferase reporter cells, luminescence; activation, % at 5 µM; 320,000 tested, 2.5% active; AID 2796; in the data active means activation above about 47%;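 further: 0% = vehicle wells and 100% = reference agonist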
ADAM17 inh: inhibitors of human ADAM17. AID 720648. P78536. recombinant ADAM17, EDANS/DABCYL FRET peptide cleavage. inhibition, % at 6.95 µM. 370,000 tested, 0.83% active;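 active means inhibition above the mean of compounds lying between control limits plus 3 SD, set per campaign, cut at about 8.5% in these data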;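 further: 0% = DMSO-only wells as the low control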
KLK7 zymogen act: activates the human kallikrein-7 zymogen; purified proKLK7, EDANS-DABCYL substrate fluorescence; 100% is mature enzyme control, 0% vehicle; activation, % at 7 µM; P49862; 370,000 tested, 0.9% active;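 active means activation above the mean of all tested compounds plus 3 SD, computed per campaign excluding outliers beyond control limits, cut at about 13% in these data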
ADAM10 inh: inhibits human ADAM10; O14672; recombinant ADAM10, EDANS/DABCYL FRET peptide cleavage, 3 h; inhibition, % at 7 µM; 370,000 tested, 0.62% active; AID 720582;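 active means inhibition above a per-campaign cutoff equal to the mean of compounds falling between control-based bounds plus 3 SD, cut at about 20% in these data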;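 further: 0% = DMSO wells while the 100% control is not disclosed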
Target sequence (O14672 214-748 limits assumed): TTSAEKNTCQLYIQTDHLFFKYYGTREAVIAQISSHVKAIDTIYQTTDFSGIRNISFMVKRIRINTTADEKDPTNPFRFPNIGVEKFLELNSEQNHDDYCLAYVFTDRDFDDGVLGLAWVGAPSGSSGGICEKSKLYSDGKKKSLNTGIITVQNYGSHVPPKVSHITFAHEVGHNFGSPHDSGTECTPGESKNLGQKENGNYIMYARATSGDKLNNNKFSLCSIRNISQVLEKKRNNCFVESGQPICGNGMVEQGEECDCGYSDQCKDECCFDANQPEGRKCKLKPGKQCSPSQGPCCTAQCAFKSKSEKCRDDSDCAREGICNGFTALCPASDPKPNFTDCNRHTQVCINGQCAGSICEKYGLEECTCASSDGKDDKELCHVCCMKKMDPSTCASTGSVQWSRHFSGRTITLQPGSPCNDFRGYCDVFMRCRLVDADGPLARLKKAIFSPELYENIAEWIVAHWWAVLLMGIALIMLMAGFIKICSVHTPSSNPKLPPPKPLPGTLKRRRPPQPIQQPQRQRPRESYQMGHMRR
ADAM10 confirm: confirmation of inhibitors of human ADAM10. shares compounds with ADAM10 inh. ADAM10 QFRET peptide cleavage, EDANS fluorescence. inhibition, % at 6.95 µM. 2,100 tested, 1% active. AID 743208;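 active means inhibition above about 20% chosen separately for each screening run, limit read from the data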;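 further: 0% = DMSO wells and 100% = marimastat wells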
ADAM17 ctr: ADAM17 inhibition, counter-screen for ADAM10 exosite hits; ADAM17 QFRET peptide cleavage, EDANS fluorescence; AID 743214; 2,100 tested, 0.5% active; shares compounds with ADAM10 inh; inhibition, % at 6.95 µM;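 active means mean triplicate inhibition above the solvent-only control wells' mean plus 3 SD, cut at about 12% in these data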;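 further: 0% = DMSO wells and 100% = marimastat wells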
ADAM10 ctr: inhibits human ADAM10 in ADAM17 exosite counter-screen | shares compounds with ADAM17 inh | recombinant ADAM10, EDANS/DABCYL FRET peptide cleavage, 3 h | inhibition, % at 6.95 µM | 2,900 tested, 47% active | AID 743256;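 active means mean inhibition over the triplicate runs exceeds the activity threshold set in the earlier primary screen, cut at about 20% in these data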;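 further: 0% = DMSO wells and 100% = marimastat wells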
ADAM17 confirm: confirmation of inhibitors of human ADAM17; inhibition, % at 6.95 µM; shares compounds with ADAM17 inh; recombinant ADAM17, EDANS/DABCYL QFRET peptide cleavage; 2,900 tested, 65% active; AID 743257;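 active means mean inhibition across replicates above the hit cutoff set in the primary screen, cut at about 8.5% in these data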;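 further: 0% = DMSO wells and 100% = marimastat wells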
Starred values were filed as active, the others as inactive; / = not tested or not shown.

SMILES	rCAG binder	GRIN3A LBD mod	AHR act	ADAM17 inh	KLK7 zymogen act	ADAM10 inh	ADAM10 ctr	ADAM17 confirm	others
Cc1cc(O)c2c(c1)OC(C)(C)C1=C2CC(C)CC1 (stereo not given)	0	-12	16	12*	0	12	30*	14*
COC(=O)C1=C(c2ccc(-c3ccccc3)c(F)c2)C[C@@H]2CC[C@H]1N2C(=O)NCCOc1ccccc1	7	-4	1	18*	0	38*	38*	19*	ADAM10 confirm=5;ADAM17 ctr=2
O=c1[nH]c2ccccc2n1C1CCN(C(c2cccs2)c2nnnn2Cc2ccccc2)CC1 (stereo not given)	4	/	/	11*	1	13	38*	18*
CCCC/C(C)=C/[C@@H](NP(=O)(c1ccccc1)c1ccccc1)c1ccccc1	-5	3	3	9	0	20*	/	/	ADAM10 confirm=7;ADAM17 ctr=2
CC(NC(=O)OCc1ccccc1)[P+](=O)O (stereo not given)	2	/	/	-7	0	-1	/	/
COc1ccc(NP(=O)(Oc2ccc(Cl)cc2)Oc2ccc(Cl)cc2)cc1OC	-1	-14	-1	12*	0	23*	41*	17*	ADAM10 confirm=9;ADAM17 ctr=4
COc1ccc(S(=O)(=O)NC(CC(=O)N2CCC3(CC2)OCCO3)c2ccco2)cc1 (stereo not given)	1	2	1	-1	-1	12	/	/
COc1cccc(-c2ccc3c(c2)C2c4cnnn4-c4ccccc4C(=O)N2CC3)c1 (stereo not given)	4	/	/	-6	0	-6	/	/
COc1ccc(NC(=O)c2cn(CCC#N)nc2-c2cccc([N+](=O)[O-])c2)cc1	4	-3	1	-2	1	5	/	/
Cc1ccccc1C(=O)NCCN1CCC2(CC1)C(=O)NCN2c1ccccc1	1	/	/	-6	0	-12	/	/
Cc1cccc(N2C(=O)/C(=C/c3ccc(CN(CCC#N)S(C)(=O)=O)o3)C(=O)NC2=S)c1	66*	-8	-1	9.1*	1	9	0	7
CCN1C(=O)C(=Cc2ccc(N3CCOCC3)o2)C(=O)N(CC)C1=S	-8	-1	1	-1	0	25*	/	/	ADAM10 confirm=-1;ADAM17 ctr=0
O=C(c1cc2c(s1)CCCCCC2)N1CCC2(CC1)OCCO2	-4	1	6	8.7*	1	3	3	12*
O=S(=O)(c1ccc(Cl)cc1)N1Cc2ccc(Br)cc2-n2nncc2C1	1	/	/	-2	1	-18	/	/
O=C(NCCN1CCC2(CC1)C(=O)NCN2c1ccccc1)c1ccc(Cl)cc1	1	/	/	-2	0	-1	/	/
COc1ccc(OC)c(NP(=O)(Oc2ccccc2)Oc2ccccc2)c1	-5	-1	/	10*	0	32*	8	6	ADAM10 confirm=0;ADAM17 ctr=1
O=[N+]([O-])c1ccc(Cl)c([N+](=O)[O-])c1	1	1	-4	-3	0	-12	/	/
Oc1ccc(O)c2c1C1(Cl)C(Cl)=C(Cl)C2(Cl)C1(Cl)Cl	11	-9	/	15*	0	41*	29*	14*	ADAM10 confirm=5;ADAM17 ctr=2
CC(C)(C)NC(=O)C1CN=C(c2ccccc2)c2cc(Cl)ccc2N1C(=O)C1CCC1 (stereo not given)	3	/	/	-1	0	-3	/	/
CC1=C(C)CC2(C(=O)NC(=S)NC2=O)C(C)C1 (stereo not given)	3	0	/	2	0	2	/	/
CC(NC(=O)OC1CC2CCC1(C)C2(C)C)P(=O)(Oc1ccccc1)Oc1ccccc1 (stereo not given)	/	/	/	-2	/	-1	/	/
COc1ccc(-n2nnnc2C(CCc2ccccc2)N2CCC3(CC2)C(=O)NCN3c2ccccc2)cc1 (stereo not given)	12	/	/	12*	0	28*	33*	18*	ADAM10 confirm=10;ADAM17 ctr=3
CC1=CC(C)CC(C)OC(=O)CC(c2ccc(O)cc2)NC(=O)C(Cc2c(Br)[nH]c3ccccc23)N(C)C(=O)C(C)NC(=O)C(C)C1 (stereo not given)	8	-4	/	8.9*	0	25*	30*	18*	ADAM10 confirm=2;ADAM17 ctr=1
CC(C)=CCc1c(O)cc2c(c1O)C(=O)CC(c1ccc(O)cc1)O2 (stereo not given)	10	26*	42	9.3*	-1	19	37*	20*
CC1CCN(S(=O)(=O)c2ccc(NN=C(C#N)C#N)cc2)CC1	/	/	-3	/	/	/	/	/
SMILES	rCAG binder	GRIN3A LBD mod	AHR act	ADAM17 inh	KLK7 zymogen act	ADAM10 inh	ADAM10 ctr	ADAM17 confirm	others
O=C(CNCc1c(F)cccc1F)N1CCC2(CC1)OCCO2	0	/	/	0	0	-2	/	/
CC(C)c1ccc(-n2c(O)c(C=NC(CCS(C)=O)C(=O)O)c(=O)[nH]c2=S)cc1 (stereo not given)	23	0	0	9.2*	-1	14	16	8
COc1ccc(C(=O)Nc2cccc(S(=O)(=O)NCc3ccco3)c2)cc1	8	-7	24	8.7*	0	11	23*	15*
O=C(NC(CCC(O)CO)P(=O)(Oc1ccccc1)Oc1ccccc1)OCc1ccccc1 (stereo not given)	-3	/	/	0	0	3	/	/
O=c1[nH]c(=O)n(CCC2=CCCCC2)c(O)c1C=NCCCn1ccnc1	-2	-1	18	-2	0	10	/	/
C=CCC1(CN2CCCCCC2=O)C(=O)NC(=O)NC1=O	2	-1	0	-4	0	8	/	/
COC(=O)C1=C(c2ccc(F)cc2OCc2ccccc2)C[C@@H]2CC[C@H]1N2C(=O)NCc1ccc([N+](=O)[O-])cc1	7	-4	1	9.0*	0	15	30*	20*
CC(c1ccccc1)n1cncc1C(=O)O (stereo not given)	3	1	-1	9.4*	0	3	15	11*
CSCCC(c1nnnn1Cc1ccccc1)N1CCC2(CC1)C(=O)NCN2c1ccccc1 (stereo not given)	1	/	/	11*	1	9	8	6
C[C@]12CC[C@H](O)CC1=CC(=O)C1C2CC[C@]2(C)C(=O)CCC12 (stereo not given in full)	0	3	-2	5	-1	-8	/	/

High-throughput results from PubChem BioAssay.
